High-throughput results as filed in PubChem BioAssay.
Only some compounds are listed: those with a hit (about 10% of all), similar ones and a draw of the others.
MCF10A rereplic = A quantitative high throughput screen for small molecules that induce DNA re-replication in MCF 10a normal breast cells; Potency, µM (titrated, usually from 46.1 µM), for the others: at the highest dose activity, positive = re-replication, most hits filed as activators; AID 624296, 2012; hit rate 2.9% among 350,000; MCF 10A DNA re-replication, Hoechst nuclear intensity, 48 h; also: % of control where 0% means no effect; nearly all actives have a fitted effect of over 50% in size
KB-3-1 cytotox = qHTS assay for MDR1-selective chemotherapeutics: Primary screen using the parental adenocarcinoma cell KB-3-1; KB-3-1 viability, CellTiter-Glo ATP luminescence, 72 h; Potency, µM (doses to about 46.1 µM), most hits filed as cytotoxic; hit rate 1.4% among 400,000; also: % is scaled to controls: 0 for no effect and ±100 for the full control effect; nearly all actives have a fitted effect of over 60% in size
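Luminescent ATP read-out (CellTiter-Glo) measures survival of drug-naive KB-3-1 cells after 72 h compound exposure at 37 °C. Titration series was screened from lowest to highest concentration, with DMSO vehicle plates as background controls.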
VP16 counter = VP16 counterscreen qHTS for inhibitors of ROR gamma transcriptional activity; Drosophila S2 Gal4-VP16 UAS-luciferase, luminescence, 20 h; Potency, µM (doses to about 53.6 µM), for the others: at the highest dose activity, negative = inhibition, most hits filed as inhibitors; hit rate 3.5% among 310,000;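 also: Gal4-VP16 expression switched on by copper sulfate through the metallothionein promoter; % is scaled to controls: 0 for no effect and ±100 for the full control effect; nearly all actives have a fitted effect of over 50% in size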
SW480 rereplic = A quantitative high throughput screen for small molecules that induce DNA re-replication in SW480 colon adenocarcinoma cells. SW480 DNA re-replication, Hoechst DNA content imaging, 48 h. Potency, µM (series often up to 46.1 µM), without a hit: top-dose re-replication activation, hits mostly activators. hit rate 1.8% among 340,000; also: % of control where 0% means no effect; nearly all actives have a fitted effect of over 55% in size
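Cells (250 per well) received 23 nL compound or DMSO by pin tool and were kept 48 hr at 37 C, 5% CO2. Nuclei were then stained with Hoechst for 40 min and scanned for DNA content.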
RORgamma inh = qHTS for inhibitors of ROR gamma transcriptional activity. Nuclear receptor ROR-gamma (Mus musculus), P51450. Drosophila S2 Gal4-RORgamma UAS-luciferase reporter, 20 h. Potency, µM (top dose mostly 53.6 µM), for the others: at the highest dose activity change, negative = inhibition, hits mostly inhibitors. hit rate 5.4% among 310,000. AID 2551, 2010; also: % is scaled to controls: 0 for no effect and ±100 for the full control effect; nearly all actives have a fitted effect of over 60% in size
Target sequence (P51450 whole entry, looked up, the tested form may be a part): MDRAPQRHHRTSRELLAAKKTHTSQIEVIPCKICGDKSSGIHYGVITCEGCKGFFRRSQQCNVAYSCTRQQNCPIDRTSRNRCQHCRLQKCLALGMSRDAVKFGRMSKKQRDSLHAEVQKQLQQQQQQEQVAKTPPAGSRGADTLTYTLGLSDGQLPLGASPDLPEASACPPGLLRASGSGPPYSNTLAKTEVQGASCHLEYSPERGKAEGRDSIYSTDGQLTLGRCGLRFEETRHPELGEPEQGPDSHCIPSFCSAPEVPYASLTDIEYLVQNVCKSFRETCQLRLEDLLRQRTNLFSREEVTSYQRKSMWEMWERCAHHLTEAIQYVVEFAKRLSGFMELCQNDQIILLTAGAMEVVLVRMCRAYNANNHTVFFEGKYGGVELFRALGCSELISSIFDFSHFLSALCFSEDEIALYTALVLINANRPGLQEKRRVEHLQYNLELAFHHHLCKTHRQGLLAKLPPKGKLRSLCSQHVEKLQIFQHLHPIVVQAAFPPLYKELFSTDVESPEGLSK
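Drosophila S2 cells stably expressing Gal4-DBD/mouse RORγ fusion under metallothionein promoter plus UAS-luciferase; compound 1 h, then 700 uM CuSO4 induction for 20 h at ambient temperature; inhibition read as reduced luminescence.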
KB-V1 cytotox = qHTS assay for MDR1-selective chemotherapeutics: Primary screen using the drug-selected MDR subline cells KB-V1 | KB-V1 MDR cells viability, CellTiter-Glo, 72 h | Potency, µM (titrated, usually from 46.1 µM), hits mostly cytotoxic | hit rate 3.4% among 400,000; also: % is scaled to controls: 0 for no effect and ±100 for the full control effect; nearly all actives have a fitted effect of over 60% in size
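KB-V1, DMEM (no phenol red) + 10% FBS; cpd pin-transferred, titration series; 72 h, 37 degrees C; CellTiter-Glo, luminescence. Data normalized, curve-fit.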
Starred values were filed as active, the others as inactive; i = inactive; ? = inconclusive; · = no result shown; ! = not confirmed by another sample; [ ] = dose if it differs, or a comment. Calls follow the shape of the dose curve; as a rule, active = well fitted curve in the direction sought with a large enough effect; inconclusive = small, poorly fitted or top-dose-only effect, or another doubt; inactive = no such curve, though single readings can be large; an effect the other way counts as inactive or inconclusive. Potency is read from the fitted curve at half-maximal effect.

SMILES	MCF10A rereplic	KB-3-1 cytotox	VP16 counter	SW480 rereplic	RORgamma inh	KB-V1 cytotox
COc1ccc(C2CC(=O)Oc3cc(C)c(Cl)c(C)c32)cc1 (stereo not drawn)	18µM*	i	32µM*	-1%	?	i
COc1cccc(NC(=O)n2ncc3c(C)cccc32)c1	0%	?	2.8µM*	-6%	1.6µM*	i
O=C(c1cc([N+](=O)[O-])ccc1N1CCCCC1)N1CCCCC1	-4%	i	-7%	-9%	16%	16µM*
C=CCn1c(-c2ccccc2OC)n[nH]c1=S	-6%	i	?	-3%	11µM*	i
Cc1cc(C)cc(-n2ccnc2SCC(=O)Nc2ccc(C)cc2C)c1	·	i	·	·	·	i
O=C(/C=C/c1ccco1)Oc1cc(Br)cc(/C=N/NC(=O)c2ccccc2O)c1	?	?	2.8µM*	0.73µM*	3.2µM*	?
Cc1cc(NC(=O)CC#N)n(-c2nc3ccccc3[nH]2)n1	18%	i	?	?	?	i
COC(=O)C1=C(C)N(CCCC(=O)O)C(=O)NC1c1ccccc1OS(=O)(=O)c1ccccc1[N+](=O)[O-] (stereo not drawn)	-9%	i	·	-10%	·	i
O=c1[nH]nc(-c2ccccc2)c2ccccc12	4%	i	-4%	-8%	17%	i
CCCCC[C@H]1CCCCC[C@H](O)C[C@@H](O)[C@H](O)/C=C/C(=O)O1	·	i	·	·	·	i
S=C(NC1CCCC1)N1CCN(c2ccccn2)CC1	21%	i	16%	-6%	-12%	21µM*
CCOC(=O)c1c(NC(=O)c2ccccc2)sc2c1CCc1ccccc1-2	21µM*	i	-13%	?	-14%	i
COc1ccc2nc(NC(=O)c3c(C)noc3C)sc2c1	12%	i	·	-32%	·	i
O=C(O)c1ccc(S(=O)(=O)NC2CCCc3ccccc32)cc1 (stereo not drawn)	1%	i	-9%	-5%	20%	i
S=c1[nH]nc(COc2ccccc2)n1/N=C/c1ccccc1Br	3%	i	?	-7%	8.9µM*	i
Cc1cc(Cl)ccc1OC(C)C(=O)Nc1ccc(C(=O)Nc2ccccc2C(=O)O)cc1 (stereo not drawn)	?	i	-9%	-4%	?	i
NC(=O)C1=CC2C3C=CC2(O)C(=O)OC3O1 (stereo not drawn)	2.9µM*	?	·	3.7µM*	·	?
Cc1cc(NC(=O)N(C)CCc2c(C)nn(C)c2C)ccc1Br	·	i	·	·	·	i
O=C(C1CCC1)N1CCc2cc(S(=O)(=O)NCCc3ccccc3)ccc21	·	i	·	·	·	i
COc1ccc(C(CCNC(C)c2ccccc2)C(C)C)cc1 (stereo not drawn)	-6%	i	0%	-20%	-13%	?
CCC(=O)Nc1ccc(SC#N)cc1C	?	i	?	21%	13µM*	?
COc1ccc(N(CC(=O)Nc2ccc(C)c(C)c2)S(=O)(=O)c2ccc(C)cc2)cc1OC	·	i	·	·	·	i
N#CC(C#N)=c1ccc2c(c1)NC1(CCCCC1)N=2	?	?	?	13µM*	?	?
CC1CC(C)CN(CCCSc2ccccc2)C1 (stereo not drawn)	27%	i	-28%	5%	-6%	?
O=C(Nc1ccc(F)cc1F)c1ccc2c(c1)CCN2S(=O)(=O)c1ccc(Cl)cc1	·	i	·	·	·	i
SMILES	MCF10A rereplic	KB-3-1 cytotox	VP16 counter	SW480 rereplic	RORgamma inh	KB-V1 cytotox
CCN(CC(=O)NC(C)(C)C)Cc1nc2c(Br)cc(Br)cc2c(=O)[nH]1	?	i	3.2µM*	?	0.71µM*	?
CP(C)(=O)CCP(=O)(c1ccccc1)c1ccccc1	-13%	i	-8%	-2%	-27%	i
O=C(Nc1nnc(-c2ccco2)o1)c1ccc(Cl)cc1	?	?	0.63µM*	1%	0.35µM*	?
CCCS(=O)(=O)NC(=O)C1(C)CCCN(C(=O)Cc2ccc3ccccc3c2)C1 (stereo not drawn)	·	i	·	·	·	i
CCOC(=O)c1sc(Nc2ccc(Br)cc2)nc1C	?	i	2%	-4%	4%	i
Cn1c(=O)c([N+](=O)[O-])c(Cl)c2ccccc21	3.7µM*	?	13µM*	16µM*	10µM*	i
O=C(C1CCN(S(=O)(=O)Cc2ccccc2)CC1)N1CCN(c2cccc(Cl)c2)CC1	·	i	·	·	·	i
COc1ccc(-c2cc(C(=O)NCc3cccnc3)no2)cc1OC	-4%	i	-15%	-14%	2%	21µM*
COC(=O)c1cc(NC(=O)c2c(Cl)cnn2C)cc(C(=O)OC)c1	10%	i	-11%	-3%	-1%	15µM*
CC(C)CNC(=O)c1c(N)n(/N=C/c2cccnc2)c2nc3ccccc3nc12	·	·	-4%	·	-5%	·
O=S(=O)(Nc1cccc2cccnc12)c1ccccc1	21µM*	?	3.5µM*	23µM*	2µM*	?
Cc1ccc(C(=O)NC(C)c2ccc(C)c(C)c2)s1 (stereo not drawn)	3%	i	·	-7%	·	i
CN(Cc1ccccc1)S(=O)(=O)c1cccc2cccnc12	0%	i	0%	-22%	27%	21µM*
CCOc1ccc(NC(=O)C(c2ccccn2)N(C(=O)CCl)c2ccc(OC)cc2)cc1 (stereo not drawn)	0%	i	?	?	?	?
CCCCCOC(=O)c1cc(=O)[nH]c2ccccc12	?	8.2µM*	3%	-1%	23%	2.3µM*
Cc1cc(C)c2sc(NC(=O)C3CC3)nc2c1	14%	i	-30%	2%	6.3µM*	i
CCOC(=O)Cn1cc(/C=C/[N+](=O)[O-])c2ccccc21	?	i	13µM*	21µM*	?	?
CCOC(=O)c1[nH]c2ccccc2c1NC(=O)c1ccccc1OC	·	i	·	·	·	i
CN(C)c1ccc(-c2nc3ccccn3c2/N=C/c2ccc(Br)cc2)cc1	-2%	15µM*	8.9µM*	?	7.1µM*	9.2µM*
O=C(N/N=C/c1ccccc1Cl)c1n[nH]c2c1CCCC2	-2%	?	?	-3%	2.8µM*	i
